# Shown is part of a subset that was picked to be rich in hits.
# Methyltransferases: Primary Screen for Target Class Profiling of Small Molecule Inhibitors of Methyltransferases; purified enzyme, MTase-Glo SAH luminescence; active compounds read low; calls only at 40 µM; 25,000 tested, 3.9% active; AID 1745853, 2022; call rule not given here
#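 Each enzyme was assayed with SAM and its substrate. SAH formation detected by MTase-Glo luminescence; single-point 40 uM screen[…].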
# Calls only; 0 = inactive; + = active, no number; ! = a repeat was not active.
SMILES,Methyltransferases
Cc1ccccc1CN1CC(=O)N(Cc2ccc(Cl)cc2)c2ccccc2S1(=O)=O,0
COc1ccc(OC)c2c1cc1n2CC(C)(C(=O)NC2CCC(C)CC2)N(Cc2cccnc2)C1=O (stereo not given),0
COc1cc(N2CCC(N)CC2)ccc1Nc1ncc(Cl)c(-c2c[nH]c3ccccc23)n1,+
O=C(CC1CCOCC1)N1CCN(c2ncccn2)CC1,0
Cc1ccc(CNC(=O)C2(C)Cn3c(nc4ccccc43)C(=O)N2Cc2ccc(C)cc2)cc1 (stereo not given),0
C=C(C)[C@H]1C[C@@H](O)C(=C)CC[C@@H](O)C(=C)[C@@H](O)C1,+
CC(C)Oc1ccc(CN2C(=O)c3nc4ccccc4n3CC2(C)C(=O)NC2CCCCCC2)cc1 (stereo not given),0
CCOC(=O)c1cc2n(n1)CC(C)(C(=O)NCc1ccc(C)cc1)N(C1CC1)C2=O (stereo not given),0
COc1ccc(C(=O)Nc2ccc3c(c2)CN(CCc2ccccc2)C(=O)C(C)O3)cc1OC (stereo not given),0
CC(=O)Nc1c2n(c3ccc(F)cc13)CC(C)(C(=O)NC1CCCC1)N(CCCOC(C)C)C2=O (stereo not given),0
COc1ccc2c(Oc3ccc(NC(=O)c4c(C)n(CC(C)(C)O)n(-c5ccccc5)c4=O)cc3F)ccnc2c1,+
CC(C)Cn1c(=O)c2ccccc2n2c(SCC(=O)N3CCN(c4ccccc4F)CC3)nnc12,0
Cc1c(Cl)cccc1NS(=O)(=O)c1ccc2c(c1)NC(=O)CC(=O)N2,0
C[C@@H]1O[C@@H](O[C@H]2[C@H](O[C@H]3[C@H](O[C@H]4CC[C@@]5(C)C(CC[C@]6(C)C5CC=C5[C@@H]7CC(C)(C)C[C@@H](O)[C@]7(C)CC[C@]56C)[C@@]4(C)CO)O[C@H](C(=O)O)[C@@H](O)[C@@H]3O)O[C@H](CO)[C@H](O)[C@@H]2O)[C@H](O)[C@H](O)[C@H]1O (stereo not given in full),0
C=C(C(=O)O)C1CC2=C(C)C(=O)CC2C(C)CC1O (stereo not given),0
Cc1[nH]c2ccccc2c1CCNC(=O)c1ccccc1F,0
Cc1noc2c(N3CCOCC3)cc(-c3cccnc3)nc12,0
CC(C)OCCCn1c(=O)c2ccccc2n2c(CCC(=O)NCCC3=CCCCC3)nnc12,0
CC1CCN(C(=O)Cn2c(=O)oc3cc(S(=O)(=O)N4CCCCC4C)ccc32)CC1 (stereo not given),0
C=CCn1c(=O)c2ccc(C(=O)NC(C)C)cc2n2c(=O)n(CC(=O)Nc3cccc(Cl)c3)nc12,0
O=Nc1ccc2oc(=O)ccc2c1,+
COCCCNC(=O)c1cc2n(n1)CC(C)(C(=O)NCc1ccccc1)N(C)C2=O (stereo not given),0
OC[C@H](Cc1ccccc1)Nc1nc(Oc2ccc3c(c2)CCC3)nc2c1ncn2Cc1ccc(-c2ccccc2)cc1,+
CCCn1c(=O)c2ccc(C(=O)NC(C)C)cc2n2c(SCc3cccc(F)c3)nnc12,0
Cc1cccc(Nc2nc(-c3ccncc3)cs2)c1,+
SMILES,Methyltransferases
O=c1[nH]c2ccc(S(=O)(=O)Nc3ccc(N4CCOCC4)cc3)cc2[nH]1,0
O=C(Nc1cc(-c2ccccc2)nn1-c1ccccc1)c1ccc([N+](=O)[O-])cc1,0
CC(C)[S+](=O)([O-])N1CCC2(CC1)CC(c1cccc(C(F)(F)F)c1)=NO2,0
O=C1NCCN1C1CCN(Cc2cccnc2)CC1,0
COc1ccc(NC(=O)c2nc3sccn3c2-c2cccc(OC)c2)cc1,0
COc1c2c(c(C)c3c1C(=O)OC3)OC1(C)CC(O)C34OC(OC)(CC(O)C3(C)C1C2)OC4(C)C (stereo not given),+
C#CCNCc1cc2cc(OCc3ccccc3)ccc2[nH]1,0
Cc1[nH]nc2ccc(-c3cncc(OC[C@@H](N)Cc4ccccc4)c3)cc12,+
CC1(C(=O)NC2CCCCC2)Cn2c(ccc2-c2ccccc2)C(=O)N1CCCc1ccccc1 (stereo not given),0
COc1ccc(C)cc1NS(=O)(=O)c1ccc2[nH]c3c(c2c1)CCCC3,0
CCCCCCCOc1cc2c(cc1/C(C)=C/c1ccc(C(=O)O)cc1)C(C)(C)CCS2(=O)=O,+
c1cc(OCCN2CCCCC2)cc(-c2n[nH]c3ccc(-c4ncn[nH]4)cc23)c1,+
Cc1ccc(Cn2c(=O)c3ccccc3n3c(-c4cc(Br)cs4)nnc23)cc1,0
COc1cccc(C(=O)N2CCCC(COc3ccccc3C(=O)N3CCOCC3)C2)c1 (stereo not given),0
O=C(c1ccccc1F)N1CCn2ncc(C(=O)N3CCOCC3)c2C1,0
CCCn1c(=O)c2ccc(C(=O)NCC(C)C)cc2n2c(=O)n(CC(=O)c3ccc(OC)cc3)nc12,0
O=C(CSc1nnc2n(CCc3ccccc3)c(=O)c3ccccc3n12)Nc1cc(F)ccc1F,0
Nc1nc(F)nc2c1ncn2[C@@H]1O[C@H](CO)[C@@H](O)[C@@H]1O,0
CCOC(=O)c1cc2n(n1)CC(C)(C(=O)NCCC(C)C)N(c1ccc(CC)cc1)C2=O (stereo not given),0
N#Cc1c(O)c2c(-c3ccc(-c4ccccc4O)cc3)csc2[nH]c1=O,+!
Cc1cc(C(C#N)c2ccc(Cl)cc2)c(Cl)cc1NC(=O)c1cc(I)cc(I)c1O (stereo not given),+
CCc1cccc(N2C(=O)c3c(C(=O)OC)ncn3CC2(C)C(=O)NC2CCCCCC2)c1 (stereo not given),0
CC(C)C1c2cccn2CCN1C(=O)Nc1ccc(F)cc1 (stereo not given),0
CC[C@H](C)C(=O)O[C@H]1C[C@@H](C)C=C2C=C[C@H](C)[C@H](CC[C@@H]3C[C@@H](O)CC(=O)O3)[C@H]21,0
Cc1cnc(-c2cccnc2)n1C1CCCN(CC2CCCCC2)C1 (stereo not given),0
SMILES,Methyltransferases
O=[N+]([O-])c1ccc(-[n+]2nc(-c3ccccc3)nn2-c2ccc(I)cc2)cc1,+
COc1ccc(CCNc2nc3c(S(=O)(=O)c4ccccc4)nnn3c3ccc(Cl)cc23)cc1OC,0
COc1ncccc1-c1cc(-c2c(C)noc2C)c2cncn2c1,0
COc1cccc(N2C(=O)c3cc4occc4n3CC2(C)C(=O)NC2CCC(C)CC2)c1 (stereo not given),0
Cc1ccccc1CN1C(=O)c2cc3sccc3n2CC1(C)C(=O)NC1CCCCC1C (stereo not given),0
CCCCN1C(=O)c2c(NC(C)=O)c3cc(OC)ccc3n2CC1(C)C(=O)NC1CCCCC1 (stereo not given),0
COc1ccc(-c2nnc3n(Cc4ccccc4)c(=O)c4ccccc4n23)cc1OC,0
COc1ccccc1CN1C(=O)c2ccc(-c3ccccc3)n2CC1(C)C(=O)NC1CCCCCC1 (stereo not given),0
O=C(NCCCCCCNC(=O)c1cccnc1)c1cccnc1,0
